The source of these data is PubChem BioAssay.

Activity calls are given as the source filed them.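 Rule for the calls, unless noted: active = inhibition above 20% together with a positive visual image hit; inconclusive = visual image hit but inhibition not above 20%; inactive = no visual image hit.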

The nature of assay [1]: inhibitors of TNFa-induced NFkB p65 translocation, primary screen, imaging, HUVEC, MLSMR starter and 10KST1 sets (AID 438).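 For inhibition: signal is the nuclear over cytoplasmic p65 intensity ratio per well.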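 Note: compound added about 3h40 before a 20 min TNFalpha stimulation.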 The following applies: HUVEC TNFa-induced p65 nuclear translocation; cell count: measured here: nuclei count (cytotoxicity indicator), at 2.08 µM; inhibition: at 2 µM, stronger effect = higher value, 0% TNFa-plus-vehicle, 100% no-TNFa wells.
Assay [2] can be described thus: inhibitors of mutant huntingtin aggregation, primary screen, imaging, exon1htt(103Q)mCFP cells, high-content imaging (AID 483;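 active = visual image review flags a hit and inhibition of aggregation exceeds 20%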;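 note: compound exposure lasted 3 days before fixation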;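 for nuclei count: percent of the per-plate median nuclei count of sample wells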). As to conditions: exon1htt(103Q)mCFP cell line, aggregate imaging, at 2 µM; inhibition of aggregation: stronger effect = higher value; nuclei count: measured here: cell count, toxicity.
Assay [3] is described as follows: inhibitors of E-selectin induction by TNFa, primary screen, imaging, HUVEC, immunofluorescence, MLSMR starter and 10KST1 sets (AID 487;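 active = visually confirmed hit in the image check and inhibition above 20%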;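 for inhibition: signal is fraction of cell area covered by stained E-selectin grains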;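 for nuclei count: 100% = median nuclei count of all wells on the same plate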). The following applies: HUVEC TNFalpha-induced E-selectin immunofluorescence imaging, at 2 µM; inhibition: stronger effect = higher value; nuclei count: measured here: cell number, toxicity.
Assay [4] concerns the target Voltage-gated potassium channel subunit beta-2 (Rattus norvegicus) (UniProt P62483). The assay is described as follows: KvBeta enzyme negative modulators, primary screen, biochemical, NADPH fluorescence (AID 622;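 active = fluorescence slope higher than the sample average by over 3 SD, cut at about -0.22 in these data, passing the limit was not always enough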;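 note: slope of raw intensity against log time taken from 70 to 1610 s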). As to conditions: recombinant KvBeta, 4-cyanobenzaldehyde reduction, at 10 µM, stronger effect = higher value.
The target is the same in assay [5]. Description: KvBeta positive modulators, primary screen, biochemical, NADPH fluorescence (AID 623;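 active = NADPH fluorescence slope more negative than the mean of all samples by about 3 SD, 99.7% confidence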;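 note: fluorescence intensity change per second fitted from 20 to 320 s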). As to conditions: Recombinant KvBeta, NADPH fluorescence decrease slope, 10 min; at 10 µM; stronger effect = lower value.
Assay [6] concerns the target Alpha-2C adrenergic receptor (Homo sapiens) (UniProt P18825). The assay is described as follows: modulators of alpha2C/GIRK thallium flux, primary screen, cell-based, HEK293 alpha2C/GIRK1/2 (AID 624;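 active = fluorescence slope after compound addition differing from the mean of all screened samples at 99.7% confidence, in either direction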;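 note: slope of fluorescence ratio to pre-addition baseline per second over 15 to 24 s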). As to conditions: thallium flux BTC fluorescence, at 10 µM, actives lie on both sides.
Assay [7] in a line: inhibitors of Sendai virus-induced IRF3 signaling, primary screen, TLR/RLR signaling modifier project, cell-based, Sendai virus stimulus, luciferase, 10K MLSCN set (AID 602276;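 active = inhibition at or above 50% at 10 µM; inactive = inhibition below 50%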;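 note: firefly luciferase from ISG56 promoter only with Renilla not read in this screen; 0% = Sendai virus plus DMSO and 100% = medium plus DMSO without virus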). As to conditions: HEK293 RL24 IRF3 luciferase reporter, at 10 µM, stronger effect = higher value. (In general: In a reporter assay the amount or activity of a reporter protein is the signal.)
A short description of assay [8]: inhibitors of poly I:C-induced TLR3 signaling, primary screen, cell-based, poly I:C stimulus, luciferase, 10K MLSCN set (AID 602277;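 active = inhibition of the reporter signal at or above 50%; inactive = inhibition below 50%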). As to conditions: HEK293-TLR3 RL24 IRF3 luciferase reporter, at 10 µM, stronger effect = higher value.

Sequence of Alpha-2C adrenergic receptor (Homo sapiens) (P18825 whole entry, looked up): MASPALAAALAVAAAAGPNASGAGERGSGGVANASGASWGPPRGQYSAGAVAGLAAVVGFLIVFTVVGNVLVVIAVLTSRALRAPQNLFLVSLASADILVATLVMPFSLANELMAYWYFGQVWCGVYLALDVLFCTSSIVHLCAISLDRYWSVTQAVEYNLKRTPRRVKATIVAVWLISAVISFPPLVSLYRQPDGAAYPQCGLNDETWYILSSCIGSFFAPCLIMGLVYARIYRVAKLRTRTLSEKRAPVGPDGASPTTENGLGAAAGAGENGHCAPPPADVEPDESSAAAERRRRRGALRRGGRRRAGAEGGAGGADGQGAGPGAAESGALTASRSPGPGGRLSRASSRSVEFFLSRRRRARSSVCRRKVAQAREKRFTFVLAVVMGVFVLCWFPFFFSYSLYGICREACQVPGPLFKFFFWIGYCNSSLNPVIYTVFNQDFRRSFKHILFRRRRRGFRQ
Sequence of Voltage-gated potassium channel subunit beta-2 (Rattus norvegicus) (P62483 whole entry, looked up): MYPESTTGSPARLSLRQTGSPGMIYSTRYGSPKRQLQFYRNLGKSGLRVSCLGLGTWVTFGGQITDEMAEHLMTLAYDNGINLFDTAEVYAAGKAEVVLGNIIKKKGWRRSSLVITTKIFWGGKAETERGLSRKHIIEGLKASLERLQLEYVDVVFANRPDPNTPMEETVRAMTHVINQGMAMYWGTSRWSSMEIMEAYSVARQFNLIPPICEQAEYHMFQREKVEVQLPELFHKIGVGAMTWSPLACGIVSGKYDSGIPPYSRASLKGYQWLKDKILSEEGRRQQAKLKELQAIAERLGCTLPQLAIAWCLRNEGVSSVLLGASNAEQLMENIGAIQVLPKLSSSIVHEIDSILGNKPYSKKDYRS

Usually inhibition stands for the change of the read-out against control, counted positive when it falls. As to `CCOCCCNC(=O)CS(=O)(=O)Cc1nc(-c2cccc(OC)c2)oc1C`, the cell count in assay [1] came to 558. The inhibition in assay [1] is -43.9% (inactive); in assay [3], -6.1% (inactive); in assay [7], 12.4% (inactive); in assay [8], 33.7% (inactive). For the same compound, the inhibition of aggregation in assay [2] was 16% (inactive). The values for the nuclei count in assay [2] and in assay [3] were 65.2% and 97.9%, respectively. Moreover, the fluorescence slope in assay [4] is -0.596 (inactive). Besides, the NADPH fluorescence slope in assay [5] was 4.7e-07 (inactive). In addition, in assay [6], the slope is 0.00578 (inactive).
`Nc1c(C(=O)NCCN2CCOCC2)c2nc3ccccc3nc2n1-c1ccc2c(c1)OCO2`: the cell count in assay [1] was determined as 337. For the same compound, the inhibition is -8.4% (inactive) in assay [1], -53.1% (inactive) in assay [3], 11.3% (inactive) in assay [7] and 16.5% (inactive) in assay [8]. In assay [2], the inhibition of aggregation is -2.4% (inactive). For the same compound, the nuclei count in assay [2] worked out at 96.7%; in assay [3], 74%. The fluorescence slope in assay [4] is -0.348 (inactive). In addition, in assay [5], the NADPH fluorescence slope was -6.2e-05 (inactive). Besides, in assay [6], the slope is 0.00388 (inactive).
Regarding `C=CCSc1nc(N)c(C(=O)Nc2ccccc2C)cc1C(N)=O`, the cell count in assay [1] is 775. Moreover, the inhibition in assay [1] is 1.4% (inactive); in assay [3], -142% (inactive); in assay [7], -4.85% (inactive); in assay [8], 24.2% (inactive). For the same compound, in assay [2], the inhibition of aggregation is 15.6% (inactive). Further, the figures for the nuclei count in assay [2] and in assay [3] were 96.4% and 124%, respectively. The fluorescence slope in assay [4] was -0.46 (inactive). Moreover, in assay [5], the NADPH fluorescence slope is 1.4e-05 (inactive). Besides, the slope in assay [6] is 0.00326 (inactive).
Take `Cc1cccc(C2CC(c3ccc(Cl)cc3)Nc3nc(N)nn32)c1` (centres undefined): the cell count in assay [1] came out at 598. Moreover, the inhibition in assay [1] is -2.4% (inactive); in assay [3], -0.5% (inactive); in assay [7], 4.61% (inactive); in assay [8], 25.1% (inactive). Besides, in assay [2], the inhibition of aggregation is 18.5% (inactive). For the same compound, the nuclei count in assay [2] was found to be 58.9%; in assay [3], 102%. For the same compound, in assay [4], the fluorescence slope was -0.525 (inactive). For the same compound, the NADPH fluorescence slope in assay [5] was -4.5e-05 (inactive). In addition, the slope in assay [6] is 0.00816 (inactive).
With `CC1=CCC2C(=O)N(c3nc(C)cc(C)n3)C(=O)C2C1` (centres undefined), the cell count in assay [1] came out at 332. The inhibition was 4.2% (inactive) in assay [1], -124% (inactive) in assay [3], 12.7% (inactive) in assay [7] and 21.2% (inactive) in assay [8]. The inhibition of aggregation in assay [2] was 9% (inactive). Moreover, the results for the nuclei count in assay [2] and in assay [3] were 85.6% and 105%, respectively. In addition, in assay [4], the fluorescence slope is -0.53 (inactive). Also, the NADPH fluorescence slope in assay [5] is -7.2e-05 (inactive). Besides, the slope in assay [6] was 0.00507 (inactive).
On to `CSCCC(NC(=O)c1occc1C)C(=O)O` (centres undefined), for which the cell count in assay [1] is 361. For the same compound, the inhibition was 4% (inactive) in assay [1], -91.1% (inactive) in assay [3], 7.31% (inactive) in assay [7] and 21.8% (inactive) in assay [8]. Further, in assay [2], the inhibition of aggregation is -17.4% (inactive). Moreover, the nuclei count in assay [2] is 108%; in assay [3], 149%. Further, the fluorescence slope in assay [4] was -0.351 (inactive). Also, in assay [5], the NADPH fluorescence slope was -6.3e-05 (inactive). For the same compound, in assay [6], the slope was 0.00359 (inactive).
As to `COC(=O)c1ccc(Cl)c(NC(C)=O)c1`, the cell count in assay [1] is 367. The inhibition in assay [1] was 1.8% (inactive); in assay [3], -48.4% (inactive); in assay [7], 4.64% (inactive); in assay [8] it was 34.3% (inactive). For the same compound, the inhibition of aggregation in assay [2] was -20.6% (inactive). The nuclei count in assay [2] came to 110%; in assay [3], 78.5%. In addition, the fluorescence slope in assay [4] was -0.433 (inactive). For the same compound, the NADPH fluorescence slope in assay [5] is -4.1e-05 (inactive). The slope in assay [6] was 0.00415 (inactive).
Consider `CC1=C(C(=O)OC2CCCC2)C(c2ccc(C)o2)C2=C(CC(c3cccs3)CC2=O)N1` (centres undefined), for which the cell count in assay [1] was found to be 346. Besides, the inhibition was 3.5% (inactive) in assay [1], -10.5% (inactive) in assay [3], -5.28% (inactive) in assay [7] and 16.8% (inactive) in assay [8]. The inhibition of aggregation in assay [2] is -7.2% (inactive). The nuclei count in assay [2] was 81.1%; in assay [3], 99%. Further, in assay [4], the fluorescence slope is -0.459 (inactive). For the same compound, in assay [5], the NADPH fluorescence slope is -5.5e-05 (inactive). In addition, the slope in assay [6] was 0.00301 (inactive).
Regarding `COCCN1Cc2cccc(C(=O)Nc3cccnc3)c2C1=O`, the cell count in assay [1] was determined as 649. Also, the inhibition was -26.5% (inactive) in assay [1], -39.6% (inactive) in assay [3], 6.71% (inactive) in assay [7] and 5.54% (inactive) in assay [8]. The inhibition of aggregation in assay [2] was -6.7% (inactive). In addition, the nuclei count in assay [2] and in assay [3] was 100% throughout. The fluorescence slope in assay [4] was -0.503 (inactive). The NADPH fluorescence slope in assay [5] was -0.000182 (inactive). Also, the slope in assay [6] is 0.00506 (inactive).
Turning to `O=C(Nc1cccc2ccccc12)N1CCOCC1`, in assay [1], the cell count was determined as 654. Further, the inhibition in assay [1] was -3.4% (inactive); in assay [3] it was -33.2% (inactive); in assay [7], 18.7% (inactive); in assay [8] it was 23.7% (inactive). The inhibition of aggregation in assay [2] is -12% (inactive). For the same compound, the nuclei count in assay [2] was determined as 116%; in assay [3] it was 106%. Besides, the fluorescence slope in assay [4] is -0.341 (inactive). The NADPH fluorescence slope in assay [5] is -6.3e-05 (inactive). The slope in assay [6] was 0.00634 (inactive).
As to `COc1ccc2[nH]c(=O)c(CNC3CCCCC3)cc2c1`, the cell count in assay [1] was determined as 673. Further, the inhibition was 6.3% (inactive) in assay [1], -17.6% (inactive) in assay [3], 6.87% (inactive) in assay [7] and 29% (inactive) in assay [8]. The inhibition of aggregation in assay [2] is 3.5% (inactive). For the same compound, the values for the nuclei count in assay [2] and in assay [3] were 112% and 90.1%, respectively. Further, the fluorescence slope in assay [4] was -0.452 (inactive). Besides, the NADPH fluorescence slope in assay [5] is -3.4e-05 (inactive). Also, the slope in assay [6] was 0.00407 (inactive).
For the compound `COCCCn1nnnc1SCC(=O)Nc1nc(C)c(C)s1`, the cell count in assay [1] turned out to be 435. Also, the inhibition in assay [1] is -5.5% (inactive); in assay [3] it was -133% (inactive); in assay [7], 2.9% (inactive); in assay [8] it was 9.02% (inactive). For the same compound, the inhibition of aggregation in assay [2] was 14.2% (inactive). The nuclei count in assay [2] is 58.2%; in assay [3] it was 104%. Besides, the fluorescence slope in assay [4] was -0.499 (inactive). In addition, in assay [5], the NADPH fluorescence slope is -5.5e-05 (inactive). Moreover, the slope in assay [6] was 0.00473 (inactive).
Regarding `CCc1nnc(-n2nc(C)cc2-c2ccccc2)n1N`, the cell count in assay [1] worked out at 648. The inhibition is -2.4% (inactive) in assay [1], -20.7% (inactive) in assay [3], 15.3% (inactive) in assay [7] and 22.1% (inactive) in assay [8]. Moreover, the inhibition of aggregation in assay [2] was 0.6% (inactive). For the same compound, the nuclei count turned out to be 104% in assay [2] and 109% in assay [3]. In assay [4], the fluorescence slope was -0.551 (inactive). Also, in assay [5], the NADPH fluorescence slope was 2.6e-05 (inactive). In addition, the slope in assay [6] is 0.00642 (inactive).
On to `Cc1ccccc1N(C)S(=O)(=O)c1ccc2[nH]cc(C(=O)NCC3CCCO3)c(=O)c2c1` (centres undefined), for which the cell count in assay [1] stood at 523. Also, the inhibition was -20.4% (inactive) in assay [1], -52.3% (inactive) in assay [3], -1.58% (inactive) in assay [7] and 14.4% (inactive) in assay [8]. Moreover, the inhibition of aggregation in assay [2] was 17.8% (inactive). Moreover, the figures for the nuclei count in assay [2] and in assay [3] were 55% and 104%, respectively. Moreover, the fluorescence slope in assay [4] was -0.404 (inactive). Also, the NADPH fluorescence slope in assay [5] is -4.2e-05 (inactive). Also, the slope in assay [6] was 0.00343 (inactive).
